Screening results (PubChem)
Only some compounds are listed: those with a hit (about 7.2% of all), similar ones and a draw of the others.
A1 inh: inhibitors of the anti-apoptotic protein A1, read as caspase activation; caspase activation, % (no concentration beside the values); MEF A1-2A-BIM cells, Caspase-Glo 3/7 luminescence, 3 h; percent of clofoctol response, vehicle zero; actives 0.066% (n = 330,000); AID 2462;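 active = over half of replicate activation scores above 10%, or exactly half above 10 with the replicate mean above 10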
ALR H2O2 inh: blocks human ALR sulfhydryl oxidase activity. inhibition, % (no concentration beside the values). P55789. actives 3.8% (n = 290,000). purified ALR, DTT oxidation, H2O2 HRP-luminol luminescence;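 active = mean replicate inhibition above about 79%, with every replicate also reaching it, limit read from the data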
Target sequence (P55789 whole entry, looked up): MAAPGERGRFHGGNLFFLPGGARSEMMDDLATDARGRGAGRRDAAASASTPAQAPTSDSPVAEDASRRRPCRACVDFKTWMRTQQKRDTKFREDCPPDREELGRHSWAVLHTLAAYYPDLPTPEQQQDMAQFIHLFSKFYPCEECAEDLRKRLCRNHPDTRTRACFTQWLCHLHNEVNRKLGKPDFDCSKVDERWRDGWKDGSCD
SUMO Mot1 rescue: blocks SUMOylation pathway, rescuing yeast Mot1-301 growth; S. cerevisiae Mot1-301 growth rescue, ATP luminescence, 38.5C; percent above DMSO median, 100 means doubled; growth rescue, % at 18.8 µM; actives 1% (n = 320,000);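 active = every valid replicate shows activation above 250% relative to neutral control wells; inactive = the rest, any valid replicate at or below 250%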
Efflux pump mplx: inhibitors of Candida antifungal efflux pumps expressed in yeast; inhibition, % at 10 µM; S. cerevisiae Candida pump triplex, Nile Red efflux; actives 0.44% (n = 330,000); AID 485275;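 active = plate passing quality check with inhibition over a set limit, or well fluorescence over plate mean plus 4 SD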;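 also: Nile Red retained in pooled yeast measured as flow cytometry median fluorescence; higher means more Nile Red kept so more efflux inhibition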
AHR activator: activates the human aryl hydrocarbon receptor. P35869. AHR-responsive luciferase reporter cells, luminescence. activation, % at 5 µM. actives 2.5% (n = 320,000); in the data active = activation above about 47%
VLA-4 inh: inhibition in a human VLA-4 binding assay | P13612 | VLA-4 expressing cells, ligand binding flow cytometry | inhibition, % (about 7 µM as worked out from the volumes in the protocol) | actives 0.2% (n = 330,000) | AID 2557; in the data active = inhibition above about 50%
Numbers stand for hits; - = inactive; . = not tested or not shown.

SMILES	A1 inh	ALR H2O2 inh	SUMO Mot1 rescue	Efflux pump mplx	AHR activator	VLA-4 inh
CCCN1CCN(CCCNC(=O)c2ccc(NC(=O)C3=C(C)OCCS3)cc2)CC1	-	-	-	-	-	-
COc1ccc(Oc2nc3ccccc3n(C)c2=O)cc1	-	-	-	-	-	-
Cc1ccc(C(=O)c2c3ccc(C(F)(F)F)cc3nn2CCC(N)=O)cc1	-	-	-	-	65	-
COc1ccccc1C(=O)NNC(=O)C1CCN(C(=O)OC(C)(C)C)CC1	-	-	-	-	-	-
C=C1CCN([C@@H](C)C(=O)NCCCCCC)S(=O)(=O)c2ccccc21	-	-	-	-	-	-
CCOC(=O)C1=C(C)OC(N)=C(C#N)C1c1ccc(C)s1 (stereo not drawn)	-	.	515	-	-	-
COc1ccc(CNC(=O)C2CCN(S(=O)(=O)c3ccc(Br)s3)CC2)cc1	-	-	-	-	-	-
CCCOc1ccc(C(=O)Nc2ccc(S(=O)(=O)Nc3cc(C)nc(C)n3)cc2)cc1	-	96.1	-	-	-	-
O=C1N(CCCN2C(=O)C3(OCCO3)c3ccccc32)c2ccccc2C12OCCO2	-	-	-	-	-	-
CC1CN(C(=O)Nc2cccc(Cl)c2)C2(CCCCCC2)O1 (stereo not drawn)	-	-	-	-	-	-
O=C(NNS(=O)(=O)c1ccc([N+](=O)[O-])cc1)c1ccc([N+](=O)[O-])cc1	-	-	-	-	-	-
Cc1ccc(NC(=O)c2oc3ccccc3c2NC(=O)C2CCCO2)cc1C (stereo not drawn)	-	-	-	-	74	-
COc1ccccc1N1CCN(C(=O)c2noc(C(C)C)c2[N+](=O)[O-])CC1	-	-	-	-	-	-
CCc1nc(N2CCN(CC(=O)NCC3CCCO3)CC2)c(C#N)c2c1COC(C)(C)C2 (stereo not drawn)	-	-	-	-	-	-
CN(Cc1ccc(F)cc1)C(=O)CNC(=O)c1ccc2c(c1)OCO2	-	-	-	-	-	-
O=C(CCl)NN1C(=O)NC(c2ccccc2)(c2ccccc2)C1=O	-	-	-	-	-	-
O=C(CSc1ccccc1)N1CCCC(Nc2ccccc2)C1 (stereo not drawn)	-	-	-	-	-	-
O=C1c2ccccc2C(=O)N1/N=C/c1ccc(O)c(O)c1	-	99	-	-	-	-
CCCCSCCCNC(=S)Nc1ccccc1C	-	77	-	-	-	-
CC(=O)c1c(C)[nH]c(C(=O)OCC(=O)Nc2cc(C(F)(F)F)ccc2N2CCOCC2)c1C	-	-	-	-	-	-
Cc1cc2c(=O)n(C)c(SCC(=O)Nc3ccccc3)nc2s1	-	-	-	-	-	-
CSc1nnc(NC(=O)c2ccc3c(c2)OCO3)s1	-	-	-	-	-	-
O=C(Nc1cccs1)NC1CCCC1	-	99	-	-	-	-
CC(CN1CCN(C)CC1)OC(=O)c1ccccc1Cl (stereo not drawn)	-	-	346	-	-	-
COCCCNC(=O)c1cc2c(-c3ccc(Cl)cc3)nn(C)c2s1	-	-	-	-	64	-
SMILES	A1 inh	ALR H2O2 inh	SUMO Mot1 rescue	Efflux pump mplx	AHR activator	VLA-4 inh
Cc1ccsc1/C=N/Nc1nc(Cl)c(Cl)cc1Cl	-	-	-	-	63	-
C=CCSc1nc(N)c(C(=O)Nc2ccccc2OC)cc1C(=O)Nc1ccccc1	-	-	-	-	75.0	-
COc1cc(O)c(C(CC(=O)N2CCCC2)c2ccc(N(C)C)cc2)c(OC)c1 (stereo not drawn)	-	98	-	-	-	-
CC(C)=CCN1CCN(Cc2cnc(C)s2)CC1CCO (stereo not drawn)	-	-	-	-	-	-
CC1=NN(c2ccccc2)C(=O)C1(C)C	-	-	-	-	-	-
CC1CC(C)CN(c2cc3c(cc2[N+](=O)[O-])C(=O)N(c2ccccc2)C3=O)C1 (stereo not drawn)	-	-	-	-	-	-
Cc1nc(C(F)(F)F)ccc1C(=O)NCC(O)c1ccccc1 (stereo not drawn)	-	.	-	-	71	-
Cc1cc(C(C)(C)C)cc(C)c1S(=O)(=O)N1CCN(C(=O)c2cc([N+](=O)[O-])c[nH]c2=O)CC1	-	-	-	-	-	-
O=C(/C=C/c1ccc(F)cc1)NCCCn1ccnc1	-	-	-	-	-	-
Cc1ccc(NC(=O)N(CCCN2CCOCC2)Cc2cccnc2)cc1C	-	-	-	-	-	-
Cc1cc(C)nc(NS(=O)(=O)c2ccc(NC(=O)Cc3ccccc3F)cc2)n1	-	99.0	-	-	-	-
CCOC(=O)c1c(NC(=O)CSc2nnnn2C)sc(C)c1-c1ccc(C)cc1	-	-	-	-	-	-
Cn1c(=O)c2c(ncn2CC(=O)N/N=C/c2ccco2)n(C)c1=O	-	-	-	-	-	-
O=C(Nc1nccs1)c1ccc2c(=O)n3c(nc2c1)CCCCC3	-	-	-	-	76	-
COCCN=c1scc(-c2cc(OC)c(OC)c(OC)c2)n1/N=C/c1c(C)[nH]c2ccccc12	-	-	-	-	56	-
O=c1c(Cl)c(Cl)cnn1Cc1ccccc1Cl	8.3	95	-	-	-	-
COC(=O)[C@H](C)NC(=O)Nc1ccc(S(N)(=O)=O)cc1	-	-	-	-	-	-
O=C(NCCN1CCOCC1)c1ccc(CSc2nc3ccncc3n2Cc2ccc(F)cc2)cc1	-	99	-	-	-	-
O=C(CN1CCSc2ccccc21)NCCCc1ccccc1	-	.	-	-	-	-
COc1ccccc1NC(=O)c1cc(C)nc2ccccc12	-	.	-	-	74.1	-
O=C(CC1NCCN(Cc2ccccc2)C1=O)Nc1ccc(Cl)cc1 (stereo not drawn)	-	-	-	-	-	-
O=c1[nH]c2ccc(NC(=S)Nc3ccc(F)cc3)cc2[nH]1	-	89.9	-	-	-	-
COc1cccc(-c2nc(CS(=O)(=O)CC(=O)NCCN3CCOCC3)c(C)o2)c1	-	99.0	-	-	-	-
O=C(/C=C/c1ccccc1)NCCc1c[nH]c2ccccc12	-	-	-	-	-	-
CCOC(=O)Nc1ccc2c(c1)N(CCCN(C)C)c1ccccc1CC2	-	99	-	-	-	-
SMILES	A1 inh	ALR H2O2 inh	SUMO Mot1 rescue	Efflux pump mplx	AHR activator	VLA-4 inh
Cc1cc(C(=O)CN2C(=O)C(=O)N(CC(C)C)C2=O)c(C)n1-c1ccccc1F	-	-	-	-	-	-
CC(=O)N1CCN(CC(=O)Nc2cc([N+](=O)[O-])ccc2Cl)CC1	-	-	-	-	-	-
CCn1c2ccccc2c2cc(NC(=O)CSc3nnc(-c4ccccc4)o3)ccc21	-	-	.	-	-	-
COC(=O)c1sccc1NC(=O)c1cc(C)on1	-	96	-	-	-	-
CCCCOC(=O)Cn1c(=N)n(CCN2CCOCC2)c2ccccc21	-	-	-	-	-	-
COc1ccccc1/C=C/C(=O)NC(=S)Nc1ccccn1	-	-	-	-	-	-
Cc1nc2sccn2c(=O)c1CCN1CCC(=C(c2ccc(F)cc2)c2ccc(F)cc2)CC1	-	-	-	-	-	-
